Laboratory results published in PubChem BioAssay AID1745845 (National Center for Advancing Translational Sciences (NCATS), 2022).
The campaign covered roughly 360,000 compounds. About 2,600 (0.72%) were called active. Inconclusive results (about 5%) are left out. The sample holds actives, similar compounds and a random draw of the others, so the mix is not that of the screen. The call rests on the fitted dose curve; in most records, active means well fitted inhibition curve with a large enough effect; inconclusive means small, poorly fitted or top-dose-only effect; inactive means no such curve, though single readings can be large or run the other way.

Test: Primary qHTS for Inhibitors of ATXN expression; further: nearly all actives have a fitted effect of over 55% in size
Conditions: HEK-293 ATXN2-luciferase reporter, luminescence, 24 h; series mostly up to 57 µM; activity change, negative = inhibition: at the top concentration
Excerpt: University of Utah School of Medicine, Salt Lake City, Utah
Spinocerebellar ataxia type 2 (SCA2) is a multisystem neurodegenerative disease caused by a dominantly acting mutation leading to expansion of a polyQ domain in the ataxin-2 protein (ATXN2). SCA2 patients develop progressive ataxia and later lose function in other neuronal systems. Prominent parkinsonian signs develop in some patients. Like many neurodegenerative disorders, no symptomatic or disease-modifying treatments are known.
The primary objective of the proposed research is to identify compounds inhibiting ATXN2 expression and to test them for efficacy in SCA2 mouse models. We have developed a cell-based assay paired with an in vivo mouse model using identical luciferase expression constructs. This approach takes advantage of an ATXN2-luciferase transgene, with the luciferase gene flanked by the upstream and downstream portions of the ATXN2 gene. Here we describe a 5-7 dose quantitative high thoroughput screen (qHTS) for compounds lowering ATXN2 expression. We screened the NIH Molecular Libraries Small Molecule Repository (MLSMR) and NCGC's mechanistically annotated (MIPE) and drug repurposing (NPC) collections of compounds for lowering expression of an ATXN2-luciferase reporter in HEK-293 cells. The assay is a multiplexed cell viability assay to ensure target reduction in the absence of cytotoxicity. Secondary qHTS assays included a CMV-luciferase reporter expressed in HEK-293 cells as well as a biochemical assay using recombinant luciferase to detect inhibitors of the reporter enzyme. Compounds that inhibit ATXN2 expression but is not cytotoxic were selected for confirmatory and secondary screens.
PROTOCOL TABLE (as described by Inglese J, Shamu CE and Guy RK. 2007)
SEQUENCE No. (e.g., 1, 2, 3, etc.); […] (e.g., Cells, Incubation, Reagent, etc.); VALUE; DESCRIPTION.
1; Cells; 4 uL; white, solid bottom, 1536-well Greiner assay plate.
2; Incubation; 2 hr; 37 degree C in 5% humidified CO2.
3; Compounds; 23 nL; Kalypsis pintool (Wako USA) equipped with a 1536-well pin head.
4; Incubation; 24 hr; 37 degree C in 5% humidified CO2.
5; Reagent; 1 uL; Gly-Phe-7-Amino-4-trifluoromethylcoumarin.
6; Incubation; 30 min; 37 degree C in 5% humidified CO2.
7; Detection; Fluorescence; ViewLux plate reader (PerkinElmer).
8; Reagent; 3 uL; SteadyGlo luciferase solution (Promega).
9; Incubation; 5 min; room temperature.
10; Detection; Luminescence; ViewLux plate reader (PerkinElmer).
NOTES (numbers refer to Sequence numbers above)
1. S2 cells expressing ATXN2-luciferase reporter were suspended in phenol-red free DMEM and dispensed in assay plates using a Multidrop Combi dispenser (Thermo Fisher Scientific).
2. Assay plates were incubated. Evaporation was prevented by covering assay plates with metal lids containing holes to allow gas diffusion.
3. Compounds were added in a dose response manner with the final concentrations of 57, 11.4, 2.28, 0.46, 0.091, 0.018, 0.0037 uM. Vehicle-only plates, with DMSO being pin-transferred to columns 5-48, were inserted uniformly at the beginning and the end of each library to monitor and record any shifts in assay performance.
5. 125 uM Gly-Phe-7-Amino-4-trifluoromethylcoumarin (MP Biomedicals) working concentration was used at a final concentration of 25 uM.
7. To assess cell viability; the assay plates were read using the ViewLux high-throughput CCD imager (PerkinElmer), wherein single end-point fluorescence measurement was acquired (excitation 405/10; emission 540/25 nm).
8. Detection reagent SteadyGlo Luciferase (Promega) was added to the assay plate.
10. Luminescence is then measured on the ViewLux imager equipped with a clear emission filter using a 2 sec exposure. All screening operations were performed on a fully integrated robotic system (Kalypsys) containing one RX-130 and two RX-90 anthropomorphic robotic arms (Staubli).
[…]
On the % scale 0 is the no-effect control and ±100 the full control effect; potency means the concentration at half of the fitted maximal effect.

SMILES	Potency	activity change, negative = inhibition
CC[N+]1(CCOC(=O)C(O)(c2ccccc2)c2ccccc2)CCCCC1	–	25.5% (inactive)
COC(=O)C1=C(c2ccc(OCc3ccccc3)cc2)C[C@@H]2CC[C@H]1N2C(=O)NCc1cccc(F)c1	–	-10.1% (inactive)
COC(=O)C1=C(c2ccc(OCc3ccccc3)cc2)C[C@@H]2CC[C@H]1N2C(=O)NCc1ccc(Cl)cc1	–	-22.2% (inactive)
COC1C(O)C(C)OC(OC2CCC3(C=O)C(CCC4C3CCC3(C)C(C5=CC(=O)OC5)CCC43O)C2)C1O (stereo not given)	–	-78.8% (inactive)
CC(C)=C[C@@H]1[C@@H](C(=O)OCc2coc(Cc3ccccc3)c2)C1(C)C	–	-1.03% (inactive)
NCCc1ccc(S(=O)(=O)F)cc1	–	1.91% (inactive)
CCOC(=O)[C@]12Cc3ccccc3[C@H]1N(C1CCCCC1)C(=O)c1cc(OC)ccc12	7.94 µM (active)	–
COc1cc(C(=O)N2Cc3ccc(Br)cc3-n3nncc3C2)cc(OC)c1OC	–	7.09% (inactive)
O=c1[nH]c2ccccc2n1C1CCN(C(c2ccnc3ccccc23)c2nnnn2Cc2ccccc2)CC1 (stereo not given)	–	0% (inactive)
CSCCC(c1nnnn1C(C)(C)C)N1CCC(n2c(=O)[nH]c3ccccc32)CC1 (stereo not given)	–	-18.6% (inactive)
CNC(=S)N/N=C1\C2CN3CCN(C2)CC1(c1ccccc1)C3	–	1.34% (inactive)
O=C(NCC1=C(c2ccc3ccccc3c2)C[C@@H]2CC[C@H]1N2Cc1ccco1)c1cccs1	–	-20.2% (inactive)
CC1N=C(N)OC1c1ccccc1 (stereo not given)	–	7.78% [at 116 µM] (inactive)
Cc1ncsc1CCCl	–	11.9% (inactive)
O=C(N/N=C/c1ccc([N+](=O)[O-])o1)c1cc([N+](=O)[O-])cc([N+](=O)[O-])c1O	–	4.24% (inactive)
CCC(C)(O)C(=O)OC1C(=O)OC2CC3C(C)=CC(=O)C(O)C3(C)C3C4(O)OCC23C1C(C)C4O (stereo not given)	0.168 µM (active)	–
O=P(OC1=CCCCC1)(c1ccccc1)c1ccccc1	–	-7.03% (inactive)
CO[C@]12CC[C@@]3(C[C@@H]1[C@](C)(O)C(C)(C)C)[C@@H]1Cc4ccc(O)c5c4[C@@]3(CCN1CC1CC1)[C@H]2O5	35.5 µM (active)	–
O=C1NC(=O)N(c2ccc(F)cc2)C(=O)/C1=C/c1ccc2c(c1)CCCN2Cc1ccccc1	–	-11.9% (inactive)
CCOC(=O)[C@]12Cc3cc(OC)ccc3[C@H]1N(C(C)C)C(=O)c1ccccc12	17.8 µM (active)	–

SMILES	Potency	activity change, negative = inhibition
O=c1[nH]c2ccccc2n1C1CCN(C(c2ccccc2)c2nnnn2Cc2ccccc2)CC1 (stereo not given)	25.1 µM (active)	–
CCCOC(=O)c1cncn1C(C)c1ccccc1 (stereo not given)	–	9.45% (inactive)
CC(=Cc1csc(C)n1)[C@@H]1C[C@H]2O[C@]2(C)CCC[C@H](C)[C@@H](O)[C@@H](C)C(=O)C(C)(C)[C@@H](O)CC(=O)O1	–	-17.3% (inactive)
CC(Cc1ccccc1)NC=O (stereo not given)	–	7.92% (inactive)
Oc1ccc2c3c1OC1[C@H](O)CC[C@@]4(O)[C@@H](C2)N(CC2CC2)CC[C@]314 (stereo not given in full)	inactive	–
O=C(O)COc1ccccc1/C=C1\C(=O)NC(=O)N(CCC2=CCCCC2)C1=O	–	6.1% (inactive)
CC1=C(C(=O)O)N2C(=O)[C@@H](N)[C@H]2SC1	–	1.93% [at 25.6 µM] (inactive)
O=C(NC1CCCCC1)N1Cc2cc(N3CCCCC3)ccc2-n2nncc2C1	–	2.55% (inactive)
COc1cccc(C(c2nnnn2-c2ccc3c(c2)OCCO3)N2CCC3(CC2)C(=O)NCN3c2ccccc2)c1OC (stereo not given)	–	-36.2% (inactive)
C[C@]12CCC3C(CC[C@H]4C[C@@H](O)CC[C@]34C)C1CC[C@@H]2O (stereo not given in full)	–	-11.2% (inactive)
CCCn1c(C(=O)c2ccccc2OC)nc2ccccc21	–	1.9% (inactive)
S=C(NCCc1ccccc1)N1Cc2cc(N3CCOCC3)ccc2-n2nncc2C1	–	-12.2% (inactive)
CCCCC1C(=O)NC(=O)N(C2CCCCC2)C1=O (stereo not given)	–	10.8% (inactive)
COC(=O)CN(CCCl)P1(=O)OCCCN1CCCl (stereo not given)	–	3.04% (inactive)
CC(=O)NC(=O)NC(C)Cc1ccccc1 (stereo not given)	–	2.01% (inactive)
O=S(=O)(O)C(F)(F)C(F)(F)C(F)(F)C(F)(F)F	–	3.26% [at 116 µM] (inactive)
O=C1NC(=O)N(CCc2ccc(F)cc2)C(=O)/C1=C/C=C/c1ccccc1	10 µM (active)	–
Cc1cccc(Cn2cccc(C(=O)Nc3ccc4c(c3)OCCO4)c2=O)c1	–	-24.9% (inactive)
CC(Cc1ccccc1)NCCC(c1ccccc1)c1ccccc1 (stereo not given)	28.2 µM (active)	–
C[C@]12CC[C@H](O)C[C@H]1CC[C@@H]1C2CC[C@]2(C)[C@@H](C3=CC(=O)OC3)[C@@H](O)C[C@]12O (stereo not given in full)	2 µM (active)	–
